# Data from PubChem BioAssay (Tox21).
# A number with no mark means an inactive call. Inconclusive results are not listed. A call without a number means that no potency is given here. Active and inactive are the calls of the source. Unless noted, calls follow the shape of the dose curve; as a rule, active = well fitted curve in the direction sought with a large enough effect in the repeat runs; inconclusive = weak or mixed curves; inactive = no such curve, though single readings can be large; an effect the other way counts as inactive or inconclusive.
# Columns and labels:
# [1] = molecular target: Androgen receptor (Homo sapiens) (UniProt P10275); assay: qHTS assay to identify small molecule antagonists of the androgen receptor (AR) signaling pathway using the MDA cell line in the presence of 0.5 nM R1881 (AID 1259243); also: nearly all actives have a fitted effect of over 50% in size; also: potency is read from the fitted curve at half-maximal effect
# Method in brief: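 Luminescent reporter readout (ONE-Glo, 30 min, room temperature) after 16 hr co-treatment of MDA-kb2 cells with test compounds and 0.5 nM R1881 final, at 37C without CO2. The MMTV-driven luciferase responds to both AR and GR.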
# [2] = qHTS assay to identify small molecule HDAC inhibitors (AID 1259364); also: nearly all actives have a fitted effect of over 45% in size; also: potency is read from the fitted curve at half-maximal effect
# Method in brief: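 Luminescence read after 30 min room-temperature HDAC-Glo incubation measures cellular class I/II HDAC activity. Compounds were applied for 2 hr at 37 C to HCT-116 wild-type cells seeded the day before.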
# [3] = qHTS assay to identify small molecule HDAC inhibitors - cell viability counter screen (AID 1259365); also: series mostly up to about 92 µM; nearly all actives have a fitted effect of over 50% in size
# Method in brief: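 Counter screen in wild-type HCT-116 cells: compounds dissolved in DMSO are pin-transferred onto overnight-plated cells and left 2hr at 37C. ATP-based CellTiter-Glo luminescence then measures viable cells.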
# [4] = qHTS assay to identify small molecule antagonists of the sonic hedgehog signaling (Shh) pathway - cell viability counter screen (AID 1259367); also: nearly all actives have a fitted effect of over 55% in size; also: potency is read from the fitted curve at half-maximal effect
# Method in brief: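 Fluorescence read-out (CellTiter-Fluor, 1 hr at 37C) taken after 23 hr compound treatment of 3T3 Gli1-Luc cells stimulated with conditioned medium. Cells were seeded at 2,000 per well and pre-incubated 4 hr.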
# [5] = qHTS assay to identify small molecule agonists of the sonic hedgehog signaling (Shh) pathway (AID 1259368; calls by dose curve; also: nearly all actives have a fitted effect of over 15% in size; also: potency is read from the fitted curve at half-maximal effect)
# Method in brief: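 Luminescence was read after 30 min at room temperature with luciferase reagent. Before that, 3T3Gli1-Luc cells (NIH/3T3 clone, stable Gli1-Luc reporter; 2,000/well) were exposed to compounds for 24 hr at 37C, 5% CO2, compounds being added 4 hr post-plating.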
# [6] = qHTS assay to identify small molecule antagonists of the sonic hedgehog signaling (Shh) pathway (AID 1259369; calls by dose curve; also: nearly all actives have a fitted effect of over 45% in size; also: potency is read from the fitted curve at half-maximal effect)
# Method in brief: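 Antagonist mode: compound added to 3T3 Gli1-Luc cells followed by conditioned-medium stimulation, 24 h at 37 C, 5% CO2. Inhibition taken as loss of Gli1-driven luciferase luminescence.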
# [7] = qHTS assay to identify small molecule agonists of the androgen receptor (AR) signaling pathway in the presence of an antagonist - cell viability counter screen (AID 1259379); also: nearly all actives have a fitted effect of over 25% in size; also: potency is read from the fitted curve at half-maximal effect
# Method in brief: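 Cytotoxicity counter-screen run in the same wells as the nilutamide-challenged (3.0 µM final) AR agonist assay in MDA-kb2 cells. Compounds tested at 15 concentrations for 16 h, 37 °C without CO2; CellTiter-Fluor fluorescence read.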
# [8] = molecular target: Androgen receptor (Homo sapiens) (UniProt P10275); assay: qHTS assay to identify small molecule agonists of the androgen receptor (AR) signaling pathway in the presence of an antagonist (AID 1259381; calls by dose curve; also: nearly all actives have a fitted effect of over 15% in size)
# Method in brief: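 Agonist-mode confirmation run against 3.0 uM final nilutamide: compounds titrated at 15 concentrations onto MDA-kb2 MMTV-luciferase reporter cells. Luminescence measured with ONE-Glo following 16 hr incubation, 37C, 0% CO2.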
# [9] = qHTS assay to identify small molecule antagonists of the estrogen receptor beta (ER-beta) signaling pathway - cell viability counter screen (AID 1259382); also: nearly all actives have a fitted effect of over 55% in size; also: potency is read from the fitted curve at half-maximal effect
# Method in brief: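 Cytotoxicity was measured in the same wells by CellTiter-Glo luminescence after 30 min at room temperature. Cells were ER-beta-bla HEK293T in charcoal-stripped serum, given compound together with 1 nM E2 and incubated 16 h at 37C.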
# [10] = qHTS assay to identify small molecule agonists or antagonists of the thyroid stimulating hormone receptor (TSHR) signaling pathway - wild type cell line counter screen (AID 1259384; calls by dose curve)
# Method in brief: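 Wild-type Hek293 cells, 800/well, 18 h at 37C, then compound with Ro20-1724 for 30 min RT. cAMP by HTRF (cAMP-d2/anti-cAMP cryptate), 1 h RT, fluorescence read. 15 concentrations, triplicates.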
# [11] = molecular target: Thyrotropin receptor (Homo sapiens) (UniProt P16473); assay: qHTS assay to identify small molecule antagonists of the thyroid stimulating hormone receptor (TSHR) signaling pathway (AID 1259385; calls by dose curve; also: nearly all actives have a fitted effect of over 20% in size; also: potency is read from the fitted curve at half-maximal effect)
# Method in brief: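 TSHR-HEK293 cells (800/well) plated 18 h, then compounds with Ro20-1724 and TSH at 1.5 ng/mL final, 30 min at room temperature. cAMP quantified by HTRF (cAMP-d2/anti-cAMP-cryptate, 1 h); 15 concentrations in triplicate.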
# [12] = qHTS assay to identify small molecule agonists of the estrogen receptor alpha (ER-alpha) signaling pathway in the presence of an antagonist - cell viability counter screen (AID 1259386); also: nearly all actives have a fitted effect of over 30% in size; also: potency is read from the fitted curve at half-maximal effect
# Method in brief: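 Compounds tested at 15 concentrations for 22 h at 37C alongside 10.0nM (final) ICI-182,780 antagonist, in VM7Luc4E2 cells grown in phenol red-free, charcoal-stripped medium. Viability read by CellTiter-Fluor fluorescence after 1 h reagent incubation.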
# [13] = molecular target: Estrogen receptor (Homo sapiens) (UniProt P03372); assay: qHTS assay to identify small molecule antagonists of the estrogen receptor alpha (ER-alpha) signaling pathway using the BG1 cell line in the presence of 0.1 nM 17-beta-estradiol (AID 1259244); also: nearly all actives have a fitted effect of over 50% in size; also: potency is read from the fitted curve at half-maximal effect
# Method in brief: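 Luciferase luminescence (ONE-Glo, 30 min at room temperature) was read after 22 hr at 37C exposure to compounds plus 17beta-estradiol at 0.1 nM final. Cells were VM7Luc4E2 with endogenous ER-alpha and an ERE-driven luciferase, pre-cultured 5 days in hormone-depleted medium.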
# [14] = qHTS assay to identify small molecule agonists of the sonic hedgehog signaling (Shh) pathway - cell viability counter screen (AID 1259366); also: nearly all actives have a fitted effect of over 50% in size; also: potency is read from the fitted curve at half-maximal effect
# Method in brief: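 Cells are plated at 2,000 per well and left 4hr at 37C, 5% CO2 before compound addition. After 23hr of treatment, CellTiter-Fluor reagent is added for 1hr at 37C and fluorescence is measured.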
# [15] = molecular target: Estrogen receptor beta (Homo sapiens) (UniProt Q92731); assay: qHTS assay to identify small molecule agonists of the estrogen receptor beta (ER-beta) signaling pathway (AID 1259377; active = well fitted activation curve with a large enough effect in the signal ratio in the repeat runs, not every such curve was filed as active; the % refers to the signal ratio; also: potency is read from the fitted curve at half-maximal effect)
# Method in brief: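 Agonist mode cell assay in GripTite HEK293T cells expressing an ER-beta fusion that drives beta-lactamase from an Upstream Activator Sequence; 16 hr compound exposure at 37C, then 2 h LiveBLAzer B/G FRET substrate at room temperature, fluorescence read-out.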
# [16] = qHTS assay to identify small molecule agonists of the estrogen receptor beta (ER-beta) signaling pathway - cell viability counter screen (AID 1259380); also: nearly all actives have a fitted effect of over 30% in size; also: potency is read from the fitted curve at half-maximal effect
# Method in brief: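 Cell viability counter screen: CellTiter-Glo luminescence (30 min, room temperature) measured in the same wells as the beta-lactamase readout, after 16 hr compound exposure at 37C of ER-beta-bla HEK293T cells in 2% charcoal-stripped FBS medium.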
# [17] = molecular target: Estrogen receptor (Homo sapiens) (UniProt P03372); assay: qHTS assay to identify small molecule agonists of the estrogen receptor alpha (ER-alpha) signaling pathway in the presence of an antagonist (AID 1259383; calls by dose curve; also: top concentration of the series differs between compounds; nearly all actives have a fitted effect of over 15% in size)
# Method in brief: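 Agonist-mode confirmation run in the presence of 10.0nM (final) ICI-182,780 antagonist. The reporter was ERE-driven luciferase in VM7Luc4E2 cells, grown in charcoal-stripped serum. Cells were exposed to 15-concentration compound series for 22hr, then ONE-Glo luminescence was read.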
# [18] = qHTS assay to identify small molecule phospholipidosis (PLD) inducers (AID 1259344; active = well fitted curve in the direction sought with a large enough effect; an effect the other way counts as inactive or inconclusive)
# Method in brief: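 Read-out is LipidTOX Red fluorescence (ex 595/em 615) imaged in HepG2 cells after 24 h compound exposure at 37 C, with Hoechst nuclear counterstain (ex 352/em 461) allowing per-cell normalisation.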
# [19] = molecular target: Estrogen receptor beta (Homo sapiens) (UniProt Q92731); assay: qHTS assay to identify small molecule antagonists of the estrogen receptor beta (ER-beta) signaling pathway (AID 1259378; active = well fitted inhibition curve with a large enough effect in the signal ratio in the repeat runs, not every such curve was filed as active; the % refers to the signal ratio; also: potency is read from the fitted curve at half-maximal effect)
# Method in brief: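 ER-beta-UAS-bla HEK293T cells in 2% charcoal-stripped FBS medium treated with compound plus 1nM final 17-beta-estradiol for 16 hr at 37C. Beta-lactamase reporter read by FRET substrate fluorescence after 2 hours at room temperature.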
# [20] = qHTS assay to identify small molecule antagonists of the androgen receptor (AR) signaling pathway using the MDA cell line in the presence of 0.5 nM R1881 - cell viability counter screen (AID 1259242); also: nearly all actives have a fitted effect of over 45% in size; also: potency is read from the fitted curve at half-maximal effect
# Method in brief: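 Live-cell protease activity was measured by CellTiter-Fluor fluorescence after 30 min. Before that, MDA-kb2 MMTV-luciferase cells had 16 hr at 37C without CO2, exposed to test compounds and 0.5 nM R1881 final.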
# Sequence of Thyrotropin receptor (Homo sapiens) (P16473 whole entry, looked up): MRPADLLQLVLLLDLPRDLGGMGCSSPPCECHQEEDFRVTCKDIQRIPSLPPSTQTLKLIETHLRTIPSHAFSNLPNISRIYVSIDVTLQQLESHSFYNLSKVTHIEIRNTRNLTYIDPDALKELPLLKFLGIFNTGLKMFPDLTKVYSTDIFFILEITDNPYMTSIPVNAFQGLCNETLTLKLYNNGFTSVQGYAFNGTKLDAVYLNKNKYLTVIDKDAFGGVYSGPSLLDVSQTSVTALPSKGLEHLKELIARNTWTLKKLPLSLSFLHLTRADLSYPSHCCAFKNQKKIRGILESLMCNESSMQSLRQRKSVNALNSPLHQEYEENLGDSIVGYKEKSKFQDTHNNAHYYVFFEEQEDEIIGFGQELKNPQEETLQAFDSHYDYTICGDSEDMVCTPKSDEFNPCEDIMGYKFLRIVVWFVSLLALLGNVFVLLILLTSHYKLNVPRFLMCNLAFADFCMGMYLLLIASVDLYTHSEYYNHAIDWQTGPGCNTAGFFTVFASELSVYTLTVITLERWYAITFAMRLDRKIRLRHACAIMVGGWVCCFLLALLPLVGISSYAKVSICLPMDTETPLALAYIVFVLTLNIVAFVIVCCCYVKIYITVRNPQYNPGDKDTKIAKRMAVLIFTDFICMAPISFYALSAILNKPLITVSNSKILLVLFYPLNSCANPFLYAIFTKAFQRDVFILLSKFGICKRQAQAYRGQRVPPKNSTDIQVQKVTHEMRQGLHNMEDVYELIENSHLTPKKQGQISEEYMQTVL
# Sequence of Androgen receptor (Homo sapiens) (P10275 whole entry, looked up): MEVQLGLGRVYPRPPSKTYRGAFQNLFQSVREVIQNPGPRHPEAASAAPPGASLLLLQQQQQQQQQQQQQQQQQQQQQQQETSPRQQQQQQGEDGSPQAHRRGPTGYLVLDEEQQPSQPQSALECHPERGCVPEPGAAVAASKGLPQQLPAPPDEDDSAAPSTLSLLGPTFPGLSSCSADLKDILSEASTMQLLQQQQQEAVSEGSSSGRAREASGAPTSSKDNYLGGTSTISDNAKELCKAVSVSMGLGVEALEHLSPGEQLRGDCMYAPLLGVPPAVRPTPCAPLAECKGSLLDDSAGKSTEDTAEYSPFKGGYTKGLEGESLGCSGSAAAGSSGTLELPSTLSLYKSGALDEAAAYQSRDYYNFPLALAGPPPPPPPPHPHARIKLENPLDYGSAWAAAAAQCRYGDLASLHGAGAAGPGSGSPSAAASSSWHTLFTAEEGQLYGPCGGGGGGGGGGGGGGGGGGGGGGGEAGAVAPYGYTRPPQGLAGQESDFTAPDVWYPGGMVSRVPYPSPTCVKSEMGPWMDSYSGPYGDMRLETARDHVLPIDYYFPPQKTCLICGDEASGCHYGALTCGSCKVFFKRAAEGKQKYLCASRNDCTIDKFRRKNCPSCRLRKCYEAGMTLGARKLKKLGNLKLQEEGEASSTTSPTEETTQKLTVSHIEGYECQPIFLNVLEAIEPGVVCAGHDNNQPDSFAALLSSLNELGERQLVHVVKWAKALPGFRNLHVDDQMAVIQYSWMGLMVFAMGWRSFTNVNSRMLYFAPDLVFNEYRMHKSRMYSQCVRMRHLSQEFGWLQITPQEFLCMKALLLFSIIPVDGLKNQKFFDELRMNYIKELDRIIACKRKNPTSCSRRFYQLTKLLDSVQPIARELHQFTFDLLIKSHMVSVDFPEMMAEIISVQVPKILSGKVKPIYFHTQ
# Sequence of Estrogen receptor beta (Homo sapiens) (Q92731 whole entry, looked up, the tested form may be a part): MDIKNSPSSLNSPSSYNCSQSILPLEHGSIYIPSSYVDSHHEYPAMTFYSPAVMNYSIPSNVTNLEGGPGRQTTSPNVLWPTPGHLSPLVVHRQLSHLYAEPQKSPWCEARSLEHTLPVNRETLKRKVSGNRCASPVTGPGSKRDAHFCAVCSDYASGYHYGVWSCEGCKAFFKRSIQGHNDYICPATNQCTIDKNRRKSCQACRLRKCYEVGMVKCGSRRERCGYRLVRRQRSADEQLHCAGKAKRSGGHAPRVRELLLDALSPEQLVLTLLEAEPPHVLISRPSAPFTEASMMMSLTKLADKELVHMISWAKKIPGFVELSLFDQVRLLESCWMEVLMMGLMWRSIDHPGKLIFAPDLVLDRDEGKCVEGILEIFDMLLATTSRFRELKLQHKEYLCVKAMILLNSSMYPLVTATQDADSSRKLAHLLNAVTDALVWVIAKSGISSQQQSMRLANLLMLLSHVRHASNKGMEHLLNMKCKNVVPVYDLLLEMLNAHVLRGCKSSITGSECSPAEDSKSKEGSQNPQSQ
# Sequence of Estrogen receptor (Homo sapiens) (P03372 whole entry, looked up): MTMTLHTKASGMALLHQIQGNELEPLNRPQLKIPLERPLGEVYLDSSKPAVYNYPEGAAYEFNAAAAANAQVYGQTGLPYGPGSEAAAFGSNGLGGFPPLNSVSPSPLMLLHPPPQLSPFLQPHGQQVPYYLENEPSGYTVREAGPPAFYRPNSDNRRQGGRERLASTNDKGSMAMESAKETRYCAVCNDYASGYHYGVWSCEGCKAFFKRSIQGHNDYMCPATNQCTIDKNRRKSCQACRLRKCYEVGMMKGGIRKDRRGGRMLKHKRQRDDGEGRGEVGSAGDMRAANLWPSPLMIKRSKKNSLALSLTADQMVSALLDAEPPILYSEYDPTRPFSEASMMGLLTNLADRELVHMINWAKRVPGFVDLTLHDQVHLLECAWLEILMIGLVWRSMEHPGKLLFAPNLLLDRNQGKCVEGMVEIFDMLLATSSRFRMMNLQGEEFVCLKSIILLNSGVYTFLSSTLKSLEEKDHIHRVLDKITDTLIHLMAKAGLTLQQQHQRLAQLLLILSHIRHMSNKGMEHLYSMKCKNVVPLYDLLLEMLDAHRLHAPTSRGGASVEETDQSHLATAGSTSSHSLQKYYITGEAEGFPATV
SMILES,Potency [1],Potency [2],Potency [3],Potency [4],Potency [5],Potency [6],Potency [7],Potency [8],Potency [9],outcome [10],Potency [11],Potency [12],Potency [13],Potency [14],Potency [15],Potency [16],Potency [17],Potency [18],Potency [19],Potency [20]
CCC(C)c1cc([N+](=O)[O-])cc([N+](=O)[O-])c1OC(=O)OC(C)C (stereo unspecified),38.6 µM (active),inactive,inactive,68.6 µM (active),inactive,21.7 µM (active),61.1 µM (active),inactive,inactive,inactive,inactive,54.5 µM (active),–,–,–,–,–,–,–,–
CCCCN(CCCC)CCC(O)c1cc2c(Cl)cc(Cl)cc2c2cc(C(F)(F)F)ccc12 (stereo unspecified),–,inactive,inactive,inactive,inactive,–,–,–,–,inactive,inactive,inactive,inactive,inactive,inactive,7.5 µM (active),inactive,–,–,–
C[n+]1c2cc(N)ccc2cc2ccc(N)cc21 (tested in a mixture with another compound),13.3 µM (active),inactive,inactive,–,inactive,–,–,inactive,–,–,–,–,–,–,–,11.9 µM (active),–,inactive,–,–
Cc1c(C)n(Cc2ccccc2)c2ccc(C(=O)OCCN(C)C)cc12,–,–,–,inactive,inactive,6.68 µM (active),–,–,–,inactive,inactive,inactive,–,–,inactive,–,–,–,–,–
CN(C)CCCN1c2ccccc2Sc2ccc(C(F)(F)F)cc21,–,inactive,inactive,–,inactive,29.8 µM (active),–,–,18.8 µM (active),inactive,29.8 µM (active),inactive,inactive,inactive,–,18.8 µM (active),inactive,–,–,–
N#CSCSc1nc2ccccc2s1,inactive,19.3 µM (active),inactive,24.3 µM (active),inactive,1.93 µM (active),–,inactive,–,inactive,–,inactive,–,10.9 µM (active),–,8.63 µM (active),inactive,–,–,–
Nc1cc(Cl)c([N+](=O)[O-])cc1O,–,inactive,inactive,–,inactive,–,48.2 µM (active),–,inactive,inactive,inactive,54 µM (active),–,–,–,inactive,inactive,–,–,–
COc1ccccc1OCCNCC(O)COc1cccc2[nH]c3ccccc3c12 (stereo unspecified),–,inactive,inactive,–,inactive,21.1 µM (active),29.8 µM (active),inactive,11.9 µM (active),inactive,33.5 µM (active),–,–,26.6 µM (active),inactive,9.44 µM (active),inactive,inactive,7.5 µM (active),–
CC(=O)OC(OC(C)=O)c1ccc([N+](=O)[O-])o1,–,–,–,24.8 µM (active),–,8.78 µM (active),62.2 µM (active),–,–,inactive,–,49.4 µM (active),–,22.1 µM (active),–,62.2 µM (active),–,–,–,–
COc1cc(C=C2CCC/C(=C\c3ccc(O)c(OC)c3)C2=O)ccc1O,9.44 µM (active),inactive,inactive,23.7 µM (active),26.6 µM (active),–,26.6 µM (active),inactive,–,inactive,–,–,–,–,–,33.5 µM (active),inactive,–,–,–
Oc1ccc(-c2ccc(O)cc2)cc1,–,–,–,–,inactive,6.15 µM (active),inactive,–,inactive,inactive,inactive,inactive,–,–,2.75 µM (active),–,–,–,–,inactive
CCC(C)(C)c1cc(O)c(C(C)(C)CC)cc1O,17.2 µM (active),inactive,inactive,inactive,inactive,6.86 µM (active),61.1 µM (active),inactive,inactive,inactive,–,inactive,68.6 µM (active),inactive,inactive,61.1 µM (active),inactive,–,48.6 µM (active),–
CN(C)c1ccc(N=Nc2ccccc2C(=O)O)cc1,–,8.63 µM (active),inactive,24.3 µM (active),–,2.17 µM (active),68.6 µM (active),–,inactive,–,–,–,inactive,21.7 µM (active),inactive,inactive,inactive,–,–,–
CN1CCN(C2Cc3ccccc3Sc3ccc(Cl)cc32)CC1 (stereo unspecified),29.8 µM (active),–,inactive,–,–,–,–,inactive,18.8 µM (active),inactive,–,inactive,inactive,–,–,21.1 µM (active),inactive,–,–,–
CCN(CC)CCOc1ccc(C(O)(Cc2ccc(Cl)cc2)c2ccc(C)cc2)cc1 (stereo unspecified),–,inactive,inactive,–,inactive,–,–,–,29.8 µM (active),inactive,29.8 µM (active),inactive,inactive,–,inactive,26.6 µM (active),inactive,inactive,10.6 µM (active),–
CCO[Si](CCCSSSSCCC[Si](OCC)(OCC)OCC)(OCC)OCC,–,inactive,inactive,inactive,inactive,inactive,–,–,54.5 µM (active),–,–,inactive,inactive,inactive,–,61.2 µM (active),inactive,–,–,–
CO[C@H]1C=CO[C@@]2(C)Oc3c(C)c(O)c4c(O)c(cc(O)c4c3C2=O)NC(=O)/C(C)=C\C=C/[C@H](C)[C@H](O)[C@@H](C)[C@@H](O)[C@@H](C)[C@H](OC(C)=O)[C@@H]1C,–,inactive,inactive,15.5 µM (active),inactive,–,48.9 µM (active),–,69.1 µM (active),inactive,–,38.8 µM (active),54.9 µM (active),13.8 µM (active),inactive,–,inactive,–,43.6 µM (active),–
CCN(CC)CCNc1ccc(CO)c2sc3ccccc3c(=O)c12,–,inactive,inactive,–,inactive,13.3 µM (active),–,–,11.9 µM (active),–,–,10.6 µM (active),inactive,–,–,10.6 µM (active),inactive,–,–,–
Cc1cc(Nc2ccc(O)cc2)ccc1N,–,–,–,24.2 µM (active),inactive,–,24.2 µM (active),–,inactive,–,–,30.5 µM (active),–,30.5 µM (active),inactive,27.2 µM (active),–,–,–,48.3 µM (active)
CCC1(c2cnc[nH]2)Cc2ccccc2C1,–,inactive,inactive,inactive,inactive,inactive,inactive,–,inactive,–,–,inactive,–,inactive,–,–,–,–,–,–
CC(C)c1cccc(C(C)C)c1N1C(=O)c2ccc(O)cc2C1=O,–,–,–,inactive,inactive,13.7 µM (active),–,–,–,inactive,–,inactive,–,–,–,–,–,–,–,inactive
CC(C)(c1cc(Br)c(OCCO)c(Br)c1)c1cc(Br)c(OCCO)c(Br)c1,23.8 µM (active),inactive,inactive,inactive,–,1.89 µM (active),47.5 µM (active),inactive,53.3 µM (active),–,–,53.3 µM (active),–,–,–,42.3 µM (active),inactive,–,–,–
